# Compound activity as filed in PubChem BioAssay.
# Compounds with a hit are over-represented: about 3.4% of the library has one in this group of screens.
# VDR inhibitor: Inhibitors of the vitamin D receptor (VDR): qHTS. Vitamin D3 receptor (Homo sapiens), P11473. Potency, µM, without a hit: max response, negative = inhibition, most hits filed as inhibitors. VDR-SRC2-3 peptide fluorescence polarization, 2 h. hit rate 0.93% among 400,000; note: % is set by controls: 0 for no effect and ±100 for the full control effect
#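 After 23 nl compound addition and a short centrifugation, plates sat for 2 hours at ambient temperature; polarization of fluorescence then indicated loss of VDR binding to peptide SRC2-3.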
# PLK1 PBD inh: qHTS for Inhibitors of PLK1-PDB (polo-like kinase 1 - polo-box domain): Primary Screen. Serine/threonine-protein kinase PLK1 (Homo sapiens), P53350. Plk1 PBD binding of FITC phosphopeptide, fluorescence polarization. Potency, µM, without a hit: max response, negative = inhibition, hits mostly inhibitors. hit rate 2.8% among 360,000. AID 720504, 2013; note: series mostly up to about 57 µM; % is set by controls: 0 for no effect and ±100 for the full control effect; nearly all actives have a fitted effect of over 65% in size
# PKM2 act: qHTS Assay for Activators of Human Muscle isoform 2 Pyruvate Kinase. Pyruvate kinase PKM (Homo sapiens), P14618. purified PKM2, Kinase-Glo ATP luminescence, activation; response scale: 0% is enzyme alone, no compound. Potency, µM (series often up to 57.5 µM), for inactives: at the top dose activation, most hits filed as activators. hit rate 0.34% among 260,000. AID 1631, 2009; note: % is set by controls: 0 for no effect and ±100 for the full control effect; nearly all actives have a fitted effect of over 55% in size
#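 ATP formation by purified human PK-M2, quantified via coupled luciferase luminescence after 1 h at room temperature with 0.1 mM ADP and 0.5 mM PEP final.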
# GLS inh: qHTS for Inhibitors of Glutaminase (GLS); Glutaminase kidney isoform, mitochondrial (Homo sapiens), O94925; GLS enzymatic activity, qHTS titration; Potency, µM (top dose mostly 45.5 µM), inactives show at the highest dose activity change, negative = inhibition, actives largely listed as inhibitors; hit rate 0.21% among 410,000; AID 624170, 2012; note: % is set by controls: 0 for no effect and ±100 for the full control effect
#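 hKGA; 45 mM KH2PO4 pH 8.2 + 0.02% Tween-20; cpd via pin tool; 1 mM Gln soln; GluOx/HRP/Amplex Red; RT 30 min; fluor. t0 & final.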
# Mito fusion yeast: qHTS Assay for Small Molecule Inhibitors of Mitochondrial Division or Activators of Mitochondrial Fusion; S. cerevisiae fusion-defective mutant growth rescue, CellTiterGlo 48 h; Potency, µM (doses to about 46.1 µM), for the others: top-dose growth rescue (activation), most hits filed as activators; hit rate 0.23% among 320,000; note: % of control where 0% means no effect; nearly all actives have a fitted effect of over 45% in size
#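 Yeast fusion mutant, YPEG (non-fermentable carbon), compound, 48 h at 37C non-permissive; CellTiterGlo added, 10 min RT, luminescence read. Rescued growth = division inhibition.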
# GCN5L2 inh: qHTS Assay for Inhibitors of GCN5L2; Potency, µM (titrated, usually from 58.9 µM), for inactives: top-dose activity change, negative = inhibition, most hits filed as inhibitors; Histone acetyltransferase KAT2A (Homo sapiens), Q92830; hit rate 0.21% among 390,000; GCN5L2 HAT assay, ThioGlo1 CoA-SH fluorescence; AID 504327, 2011; note: % is set by controls: 0 for no effect and ±100 for the full control effect
# Target sequence (Q92830 whole entry, looked up): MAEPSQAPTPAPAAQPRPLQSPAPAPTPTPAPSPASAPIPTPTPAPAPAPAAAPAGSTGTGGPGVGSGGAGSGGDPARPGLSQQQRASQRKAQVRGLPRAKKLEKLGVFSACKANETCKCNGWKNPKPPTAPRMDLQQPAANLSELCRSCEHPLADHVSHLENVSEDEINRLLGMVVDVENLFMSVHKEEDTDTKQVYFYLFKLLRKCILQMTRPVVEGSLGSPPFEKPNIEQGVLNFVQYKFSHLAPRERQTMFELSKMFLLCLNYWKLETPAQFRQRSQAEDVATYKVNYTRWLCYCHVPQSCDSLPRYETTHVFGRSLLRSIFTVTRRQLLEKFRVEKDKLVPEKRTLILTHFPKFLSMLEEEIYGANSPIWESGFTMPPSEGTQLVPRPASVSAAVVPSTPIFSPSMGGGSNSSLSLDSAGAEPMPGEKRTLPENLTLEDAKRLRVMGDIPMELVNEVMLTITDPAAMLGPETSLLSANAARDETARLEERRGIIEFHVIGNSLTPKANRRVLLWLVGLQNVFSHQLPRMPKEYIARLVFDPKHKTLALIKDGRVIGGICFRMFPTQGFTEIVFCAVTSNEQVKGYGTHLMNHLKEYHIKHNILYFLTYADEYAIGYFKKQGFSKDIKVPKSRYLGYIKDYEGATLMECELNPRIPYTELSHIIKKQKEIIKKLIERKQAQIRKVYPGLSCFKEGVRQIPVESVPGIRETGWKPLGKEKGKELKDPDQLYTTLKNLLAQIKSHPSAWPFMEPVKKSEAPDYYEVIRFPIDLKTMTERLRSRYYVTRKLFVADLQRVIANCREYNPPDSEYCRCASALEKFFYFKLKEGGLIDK
#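 Titration-based screen in which CoA formation is detected via maleimide probe ThioGlo1 (50uM) turning fluorescent on thiol reaction; substrates H3(1-25) 75uM and acetyl-CoA 70uM, GCN5L2 20nM, 20 min incubation at room temperature.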
# * = called active by the depositor; ? = inconclusive; . = no result shown. Calls come from the whole dose curve; as a rule, active = well fitted curve in the direction sought with a large enough effect; inconclusive = small, poorly fitted or top-dose-only effect, or another doubt; inactive = no such curve, though single readings can be large; an effect the other way counts as inactive or inconclusive. Potency is the fitted concentration of half-maximal effect.
SMILES,VDR inhibitor,PLK1 PBD inh,PKM2 act,GLS inh,Mito fusion yeast,GCN5L2 inh
CCOC(=O)c1c(-c2ccncc2)csc1N,-24.5%,?,10.4%,1.2%,3.6%,-6.2%
COc1cc(C(=O)Nc2cc3c(cc2N2CCCCC2)n(C)c(=O)n3C)cc(OC)c1OC,-19.4%,-4.0%,.,-6.7%,12.6µM*,-6.0%
CN(CCO)c1ccc(C=NNc2ccc([N+](=O)[O-])cc2S(=O)(=O)Nc2ccccc2C(=O)O)cc1,79.4µM*,21.2µM*,.,11.2µM*,.,?
Cc1c(NC(=O)c2cccs2)cccc1-c1nc2ccccc2s1,1.3%,?,-5.1%,-4.5%,15.8µM*,-0.6%
COC(=O)N/N=C/c1cccs1,11.5%,-4.6%,-3.1%,2.1%,-12.0%,14.3%
COC(=O)n1c(SC)nc2ccccc21,-5.6%,26.7µM*,-13.9%,6.3%,7.5%,-17.2%
Cc1ccccc1CNC(=O)C1CCC(=O)N(CC2CCCCC2)C1 (stereo unspecified),9.4%,-6.8%,3.5%,-10.3%,0.7%,-4.1%
CC(C)c1ccc(C2(O)C(=O)Nc3cc(Br)ccc32)c(O)c1 (stereo unspecified),?,26.7µM*,.,23.1%,-1.6%,-13.7%
COCOCCn1cc(CN2CCS(=O)(=O)N(Cc3ccc(-c4ccncc4)cc3)C(CC(C)C)C2=O)nn1 (stereo unspecified),.,-13.5%,.,-0.8%,.,.
COc1ccc(S(=O)(=O)N2CCC(NC(=O)OCc3c(Cl)cccc3Cl)CC2)cc1,7.6%,-0.2%,?,-3.6%,23.3%,-4.6%
CC(=NNC(=O)c1cc(C)nc2ccccc12)c1ccc(N2CCOCC2)cc1,-7.6%,-4.3%,.,-3.2%,.,-9.2%
COCCOC(=O)c1c(C)oc2ccc(OCc3ccccc3)cc12,-2.5%,-3.7%,3.2%,12.8%,11.2µM*,-12.1%
CSc1nc(=NC(C)=O)ss1,?,7.94µM*,-18.5%,-2.5%,1.9%,?
O=C(CCCSc1ccc(Cl)cc1)Nc1ccccc1O,-4.0%,-3.4%,-1.1%,-2.7%,-47.0%,-9.7%
C=C(CC[C@@H](C)[C@H]1CCC2[C@]1(C)CC[C@]13C[C@@]14CCC(OC(=O)/C=C/c1ccc(O)c(OC)c1)C(C)(C)[C@@H]4CC[C@@]23C)C(C)C (stereo partly specified),7.8%,.,.,16.3%,.,-16.6%
CCCCc1nnc(NC(=O)c2oc3ccccc3c2C)s1,2.9%,-3.8%,.,0.6%,?,2.1%
CC(NC(=O)/C(C#N)=C/c1ccc(OCC(=O)O)cc1)c1ccccc1 (stereo unspecified),-32.8%,-8.8%,-3.2%,-4.3%,-3.3%,-10.2%
COc1ccc(NC(=O)/C(Cl)=C(/Cl)S(=O)Cc2ccccc2Cl)cn1 (stereo unspecified),?,1.5µM*,?,?,-2.4%,-5.1%
O=C(NC1c2ccccc2-c2ccccc21)c1ccco1,-11.0%,21.2µM*,0.5%,11.7%,3.7%,-0.5%
O=C(C1CCCN(c2ncnc3c2nc2n3CCCCC2)C1)N1CCN(c2cccc(Cl)c2)CC1 (stereo unspecified),-8.4%,3.0%,.,2.0%,8.91µM*,-8.1%
Cc1ccccc1C(=O)NC(=S)NCC1CCCO1 (stereo unspecified),7.4%,-1.0%,0.6%,-2.9%,-3.7%,2.51µM*
